In the supplement of paper PMC10849652:
The full data set covers some 8,800 targets. This sample favours those with a hit. About 0.5% of all pairs of compound and target were hits.

Each target was assayed with Cc1cccc(CC(=O)N2CCc3c2ccc(-c2cn(C)c4ncnc(N)c24)c3F)n1 (assay: log2 fold change, soluble protein after heating vs DMSO (PISA); higher = thermal stabilisation; K562 lysate, 10 uM; active = over 0.2 and 3.5 SD of the protein, either way, in both replicates (recomputed)).
Method in brief: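 K562 pellets were dounce-homogenised in PBS pH 7.4 with 1 mM MgCl2, and the crude extract at 1 mg/mL protein was treated with 10 μM compound for 30 min. Aliquots were heated for 3 min across 48°C-58°C, pooled, and brought to 0.5% NP-40 at 4°C; soluble protein was the supernatant after 21,000xg for 90 min. Soluble protein was quantified by TMTpro 16plex LC-MS/MS with channel sums equalised, and reported as log2 fold change in thermal stability against DMSO controls, with values from duplicates.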

UniProt P08473, sequence (P08473 whole entry, looked up): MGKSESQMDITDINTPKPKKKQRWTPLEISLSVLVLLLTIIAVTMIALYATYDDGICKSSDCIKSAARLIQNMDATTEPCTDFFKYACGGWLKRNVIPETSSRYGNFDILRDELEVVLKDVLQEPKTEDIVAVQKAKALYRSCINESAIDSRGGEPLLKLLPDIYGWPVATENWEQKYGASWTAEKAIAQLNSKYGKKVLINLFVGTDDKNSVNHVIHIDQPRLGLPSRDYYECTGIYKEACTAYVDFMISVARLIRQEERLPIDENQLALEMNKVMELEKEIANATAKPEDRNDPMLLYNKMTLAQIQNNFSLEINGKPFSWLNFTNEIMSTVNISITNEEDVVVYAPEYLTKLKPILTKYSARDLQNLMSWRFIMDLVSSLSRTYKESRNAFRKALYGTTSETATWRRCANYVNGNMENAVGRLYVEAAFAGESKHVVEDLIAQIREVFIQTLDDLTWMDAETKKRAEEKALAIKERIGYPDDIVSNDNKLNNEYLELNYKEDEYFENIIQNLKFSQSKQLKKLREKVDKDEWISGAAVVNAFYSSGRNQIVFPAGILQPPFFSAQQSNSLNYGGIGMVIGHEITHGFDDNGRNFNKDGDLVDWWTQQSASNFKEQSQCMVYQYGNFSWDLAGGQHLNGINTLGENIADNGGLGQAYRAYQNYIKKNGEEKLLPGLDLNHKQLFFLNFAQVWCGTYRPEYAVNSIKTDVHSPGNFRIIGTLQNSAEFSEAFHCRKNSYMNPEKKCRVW
UniProt Q8N4N3, sequence (Q8N4N3 whole entry, looked up): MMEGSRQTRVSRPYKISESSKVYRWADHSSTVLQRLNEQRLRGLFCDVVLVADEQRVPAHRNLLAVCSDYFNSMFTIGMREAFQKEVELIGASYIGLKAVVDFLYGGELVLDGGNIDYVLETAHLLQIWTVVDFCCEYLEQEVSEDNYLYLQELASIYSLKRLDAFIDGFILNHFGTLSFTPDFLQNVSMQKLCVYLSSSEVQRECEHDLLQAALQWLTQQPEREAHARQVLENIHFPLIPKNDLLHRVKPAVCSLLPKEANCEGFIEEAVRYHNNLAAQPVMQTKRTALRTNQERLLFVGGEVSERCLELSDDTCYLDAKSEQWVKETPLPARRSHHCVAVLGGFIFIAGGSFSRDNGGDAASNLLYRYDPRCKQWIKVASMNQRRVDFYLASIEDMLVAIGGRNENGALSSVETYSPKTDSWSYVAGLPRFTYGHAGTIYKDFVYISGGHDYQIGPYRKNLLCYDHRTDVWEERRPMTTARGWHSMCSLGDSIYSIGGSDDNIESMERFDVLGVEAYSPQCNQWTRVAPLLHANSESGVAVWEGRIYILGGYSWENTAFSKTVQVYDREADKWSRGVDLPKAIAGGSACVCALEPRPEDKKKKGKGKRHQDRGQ
UniProt Q9NSK0, sequence (Q9NSK0 whole entry, looked up): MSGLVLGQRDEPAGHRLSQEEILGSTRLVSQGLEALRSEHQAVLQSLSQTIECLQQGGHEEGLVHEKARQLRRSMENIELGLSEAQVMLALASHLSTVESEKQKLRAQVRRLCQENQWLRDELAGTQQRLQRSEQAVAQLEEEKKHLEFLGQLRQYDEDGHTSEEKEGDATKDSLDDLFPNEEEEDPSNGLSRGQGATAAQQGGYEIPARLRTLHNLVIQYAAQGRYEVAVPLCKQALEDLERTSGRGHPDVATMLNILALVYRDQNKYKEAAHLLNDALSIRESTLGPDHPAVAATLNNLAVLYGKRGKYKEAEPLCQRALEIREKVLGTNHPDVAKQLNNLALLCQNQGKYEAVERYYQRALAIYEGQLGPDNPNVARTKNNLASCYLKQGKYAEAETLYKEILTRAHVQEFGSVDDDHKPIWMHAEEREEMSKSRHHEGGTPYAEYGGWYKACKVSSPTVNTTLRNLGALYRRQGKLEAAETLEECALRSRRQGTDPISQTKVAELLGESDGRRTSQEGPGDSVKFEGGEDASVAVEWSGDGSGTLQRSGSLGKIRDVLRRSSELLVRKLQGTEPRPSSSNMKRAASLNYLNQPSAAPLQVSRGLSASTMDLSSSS
UniProt Q9Y4K4, sequence (Q9Y4K4 whole entry, looked up): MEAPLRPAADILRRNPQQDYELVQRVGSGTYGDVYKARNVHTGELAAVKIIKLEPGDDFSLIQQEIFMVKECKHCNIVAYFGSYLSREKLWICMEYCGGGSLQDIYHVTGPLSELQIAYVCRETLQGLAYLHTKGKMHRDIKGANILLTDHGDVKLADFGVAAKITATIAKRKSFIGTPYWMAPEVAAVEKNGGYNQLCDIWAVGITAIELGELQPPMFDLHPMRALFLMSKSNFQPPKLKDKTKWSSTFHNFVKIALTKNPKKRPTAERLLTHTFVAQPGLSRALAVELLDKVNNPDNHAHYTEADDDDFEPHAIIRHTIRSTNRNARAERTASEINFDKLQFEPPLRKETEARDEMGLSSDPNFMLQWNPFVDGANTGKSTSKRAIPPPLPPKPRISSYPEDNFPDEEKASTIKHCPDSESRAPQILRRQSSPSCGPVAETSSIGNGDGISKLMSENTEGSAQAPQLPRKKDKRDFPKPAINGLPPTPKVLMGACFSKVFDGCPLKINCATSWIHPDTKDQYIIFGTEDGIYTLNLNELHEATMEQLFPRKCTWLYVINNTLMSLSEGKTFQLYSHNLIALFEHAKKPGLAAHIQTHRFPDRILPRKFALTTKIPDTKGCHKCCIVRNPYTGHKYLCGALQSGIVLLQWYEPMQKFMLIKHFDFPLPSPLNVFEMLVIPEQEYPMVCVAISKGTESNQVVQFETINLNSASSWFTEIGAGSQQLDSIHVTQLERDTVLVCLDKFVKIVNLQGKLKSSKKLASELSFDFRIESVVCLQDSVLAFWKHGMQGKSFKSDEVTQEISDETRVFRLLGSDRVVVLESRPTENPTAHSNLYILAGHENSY
UniProt Q16644, sequence (Q16644 whole entry, looked up): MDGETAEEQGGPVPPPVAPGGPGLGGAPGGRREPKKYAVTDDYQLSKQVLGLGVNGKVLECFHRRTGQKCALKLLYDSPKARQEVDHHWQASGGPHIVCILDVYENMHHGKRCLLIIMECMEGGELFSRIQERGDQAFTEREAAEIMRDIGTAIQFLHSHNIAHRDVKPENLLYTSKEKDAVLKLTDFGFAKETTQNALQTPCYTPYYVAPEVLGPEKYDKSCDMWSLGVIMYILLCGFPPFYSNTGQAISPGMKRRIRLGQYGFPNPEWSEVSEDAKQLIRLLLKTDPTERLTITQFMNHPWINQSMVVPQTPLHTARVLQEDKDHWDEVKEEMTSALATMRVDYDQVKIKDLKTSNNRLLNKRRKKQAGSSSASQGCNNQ
UniProt P27361, sequence (P27361 whole entry, looked up): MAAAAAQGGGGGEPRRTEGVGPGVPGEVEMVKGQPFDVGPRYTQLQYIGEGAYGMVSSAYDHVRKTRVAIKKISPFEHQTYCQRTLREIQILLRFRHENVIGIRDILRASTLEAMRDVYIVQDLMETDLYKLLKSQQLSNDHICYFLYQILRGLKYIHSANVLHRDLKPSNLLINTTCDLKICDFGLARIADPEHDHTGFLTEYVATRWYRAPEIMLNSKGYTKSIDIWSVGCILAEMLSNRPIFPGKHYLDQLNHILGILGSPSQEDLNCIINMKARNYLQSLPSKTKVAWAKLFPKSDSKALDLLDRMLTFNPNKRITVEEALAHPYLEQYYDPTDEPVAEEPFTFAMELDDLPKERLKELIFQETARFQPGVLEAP
UniProt Q16539, sequence (Q16539 whole entry, looked up): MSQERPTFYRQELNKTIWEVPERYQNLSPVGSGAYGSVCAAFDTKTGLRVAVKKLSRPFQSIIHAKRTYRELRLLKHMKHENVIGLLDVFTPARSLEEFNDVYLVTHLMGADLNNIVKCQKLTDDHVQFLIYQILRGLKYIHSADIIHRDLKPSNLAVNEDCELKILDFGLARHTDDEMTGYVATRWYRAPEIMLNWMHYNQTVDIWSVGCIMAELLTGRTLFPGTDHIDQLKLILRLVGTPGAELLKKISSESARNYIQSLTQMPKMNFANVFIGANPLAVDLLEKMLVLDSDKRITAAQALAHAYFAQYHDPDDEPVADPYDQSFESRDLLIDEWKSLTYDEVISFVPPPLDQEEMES
UniProt Q13163, sequence (Q13163 whole entry, looked up): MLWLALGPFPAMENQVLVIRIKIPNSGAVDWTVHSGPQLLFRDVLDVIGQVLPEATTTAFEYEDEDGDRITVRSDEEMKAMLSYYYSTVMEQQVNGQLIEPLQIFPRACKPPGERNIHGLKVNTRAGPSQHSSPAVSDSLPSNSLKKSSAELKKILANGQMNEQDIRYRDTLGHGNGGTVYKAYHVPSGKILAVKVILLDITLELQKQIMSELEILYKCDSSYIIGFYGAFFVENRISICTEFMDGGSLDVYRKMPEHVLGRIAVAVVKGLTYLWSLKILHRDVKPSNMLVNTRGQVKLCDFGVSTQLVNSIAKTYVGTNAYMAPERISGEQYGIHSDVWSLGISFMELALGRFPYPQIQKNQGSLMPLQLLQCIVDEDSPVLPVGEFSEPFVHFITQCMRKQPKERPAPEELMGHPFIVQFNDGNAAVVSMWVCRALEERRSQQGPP
UniProt P11279, sequence (P11279 whole entry, looked up): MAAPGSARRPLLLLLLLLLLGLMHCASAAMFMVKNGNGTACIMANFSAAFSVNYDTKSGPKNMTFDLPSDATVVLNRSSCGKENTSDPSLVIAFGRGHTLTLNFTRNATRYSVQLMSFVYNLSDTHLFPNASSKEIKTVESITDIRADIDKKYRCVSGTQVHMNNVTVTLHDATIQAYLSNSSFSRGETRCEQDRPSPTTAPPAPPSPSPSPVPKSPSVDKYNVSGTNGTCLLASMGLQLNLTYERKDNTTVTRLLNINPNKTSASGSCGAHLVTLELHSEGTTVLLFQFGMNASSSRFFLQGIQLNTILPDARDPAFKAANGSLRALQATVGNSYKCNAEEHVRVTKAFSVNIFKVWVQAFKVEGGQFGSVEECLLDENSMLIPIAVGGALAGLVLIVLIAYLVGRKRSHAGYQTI

log2 fold change, inactive:
LAMP1 (UniProt P11279) 0.172
KLC4 isoform 3 (UniProt Q9NSK0) 0.001
MAP2K7 isoform 4 (UniProt O14733) 0.002
LIG4 (UniProt P49917) 0.073
MAPKAPK3 (UniProt Q16644) -0.014
MAPK3 (UniProt P27361) -0.043
KLHL36 (UniProt Q8N4N3) -0.052
MME (UniProt P08473) 0.048
MAP4K5 (UniProt Q9Y4K4) 0.112
MAP2K5 (UniProt Q13163) 0.105
MAPK14 isoform 2 (UniProt Q16539) -0.122
LLGL1 (UniProt Q15334) -0.019
